# Assay outcomes: PubChem, National Center for Advancing Translational Sciences (NCATS)
# Sfp inh – blocks B. subtilis Sfp PPTase activity. Potency, µM, inactives show largest response in the series, negative = inhibition, hits mostly inhibitors. hit rate 3.5% among 310,000. Biochemical Sfp PPTase activity, qHTS. AID 1490;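 note: the enzyme is Sfp with the accession as filed and its product quenches rhodamine fluorescence; 0% = enzyme reaction without inhibitor and -100% = no enzyme wells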
#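 With Hepes-Na pH 7.6 buffer containing 10 mM MgCl2, Sfp (15 nM) modified BHQ-2-YbbR (12.5 uM) using rhodamine-CoA (5 uM). Two reads 30 minutes apart at 525/598 nm yielded each well's rate.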
# BAZ2B inh – BAZ2B (human) inhibition; Q9UIF8; AlphaScreen BAZ2B-H3K14Ac peptide displacement; Potency, µM (highest dose often 114 µM), inactives show at the top dose activity change, negative = inhibition, usual class: inhibitors; hit rate 4.4% among 360,000; AID 504333; note: % is set by controls: 0 for no effect and ±100 for the full control effect; nearly all actives have a fitted effect of over 60% in size
#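 AlphaScreen displacement of biotin-H3(5-23)K14Ac peptide (50 nM final) from BAZ2B (50 nM final) in PBS pH 7.4, 0.01% Tween-20; complex preformed 30 min RT, then compounds (top 110 uM) 30 min RT, beads 20 min dark.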
# HP1b chromo inh – inhibitors of HP1-beta chromodomain binding to methylated histone tails. Potency, µM (doses to about 114 µM), for inactives: at the top dose activity change, negative = inhibition, usual class: inhibitors. AlphaScreen HP1-beta / biotin-H3K9me3 peptide binding. hit rate 0.56% among 390,000; note: nearly all actives have a fitted effect of over 70% in size
#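 HP1-beta protein (50 nM final) preincubated 30 min at room temperature with biotinylated H3(1-18)K9me3 peptide (50 nM) in PBS pH 7.4, 0.01% Tween-20, then compound added for 30 min. AlphaScreen streptavidin donor/nickel chelate acceptor beads (10 ug/mL final), 30 min dark, luminescence read.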
# G9a block – blocks human histone lysine methyltransferase G9a. hit rate 8.8% among 350,000. Potency, µM (top dose mostly 102 µM), inactives show at the highest dose activity, negative = inhibition, usual class: inhibitors. G9a H3K9 monomethylation, AlphaScreen, 2 h. AID 504332; note: % is set by controls: 0 for no effect and ±100 for the full control effect; nearly all actives have a fitted effect of over 75% in size
#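 AlphaScreen detection with an anti-monomethyl H3K9 antibody quantified product after a 2 h room-temperature reaction containing 500 nM biotinylated H3K9 peptide, 20 µM SAM and 20 nM enzyme, which had been preincubated 15 min with compound.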
# L3MBTL1 block – L3MBTL1 (human) inhibition. Q9Y468. AlphaScreen L3MBTL1–H3K9me1 peptide binding. Potency, µM (series often up to 57.1 µM), without a hit: at the top dose activity, negative = inhibition, most hits filed as inhibitors. hit rate 0.66% among 230,000; note: % is set by controls: 0 for no effect and ±100 for the full control effect; nearly all actives have a fitted effect of over 60% in size
#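 L3MBTL1 (50 nM) pre-complexed 30 min with biotinylated H3(1-15)K9me1 peptide (75 nM), then compounds added for 30 min at room temperature; AlphaScreen streptavidin donor/nickel chelate acceptor beads (10 ug/mL final) read after 30 min dark incubation.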
# JMJD2A Tudor – blocks the human JMJD2A Tudor domain | O75164 | AlphaScreen JMJD2A-Tudor / H3K4me3 peptide binding | Potency, µM (titrated, usually from 114 µM), without a hit: at the top dose activity change, negative = inhibition, most hits filed as inhibitors | hit rate 4.4% among 390,000 | AID 504339; note: % is set by controls: 0 for no effect and ±100 for the full control effect; nearly all actives have a fitted effect of over 50% in size
# Numbers without * were called inactive; ? = inconclusive; . = no result shown; [ ] = dose if it differs, or a comment. This is a sample that favours compounds with a hit; in the whole collection about 12% have one here. Calls come from the whole dose curve; as a rule, active = well fitted curve in the direction sought with a large enough effect; inconclusive = small, poorly fitted or top-dose-only effect, or another doubt; inactive = no such curve, though single readings can be large; an effect the other way counts as inactive or inconclusive. Potency is the fitted concentration of half-maximal effect.
SMILES,Sfp inh,BAZ2B inh,HP1b chromo inh,G9a block,L3MBTL1 block,JMJD2A Tudor
CCOc1ccc(C(=O)Nc2cccc(-c3ccc(N4CCOCC4)nn3)c2)cc1OCC,.,-5%,4%,45µM*,5%,-12%
Cc1noc(C)c1C(=O)N1CCC2(CC1)CN(c1ccccc1)C2,-9%,.,.,1%[12.7 µM],.,.
O=C(O)c1cc(N/N=C/c2cccc3ccccc23)ccc1Cl,-1%,-10%,4%,?,.,-16%
CCNc1c(NCC)c(=O)c1=O,14%,-7%,5%,8%,0%,-11%
Cc1nc2ccccc2c(=O)n1/N=C/c1c(O)ccc2ccccc12,0%,25µM*,-18%,32µM*,22µM*,-30%
Cn1c(-c2sc3cc(C(F)(F)F)cnc3c2-c2cccnc2)n[nH]c1=S,-29%,-9%,-13%,3.5µM*,.,-27%[11.4 µM]
COc1ccc(N2CSC3=C(C#N)C(c4cccs4)CC(=O)N3C2)cc1 (stereo not given),2.2µM*,50µM*,9%,2.8µM*,?,-12%
COc1ccc(N2CCN(C(=O)CN(Cc3ccc(Cl)cc3)S(C)(=O)=O)CC2)cc1,5%,?,-21%,79µM*,.,?
Cc1cccc(CN2CCc3c([nH]c4ccccc34)C2)c1,-9%,50µM*,45µM*,45µM*,.,20µM*
CCCN(N=Nc1cccc([N+](=O)[O-])c1)c1cccc([N+](=O)[O-])c1,5%,?,-25%,32µM*,.,?
O=[N+]([O-])c1c(NCCCO)cc(Sc2nc3ccccc3s2)c2nonc12,-4%,0%,5%,?,23%,56µM*
COc1ccc(OC)c(NC(=S)NCc2ccco2)c1,.,.,17%,.,.,-18%
C/C(=N/NC(=O)C1CCCN1C(=O)c1ccc([N+](=O)[O-])cc1)c1ccc(Br)cc1 (stereo not given),1%,-35%,20%,15%,.,-17%
CCN1CCN(c2ncc3c(n2)CCN(Cc2cc(Br)cs2)C3)CC1,.,50µM*,4%,22µM*,.,79µM*
CC(C)N1CCN(S(=O)(=O)c2ccccc2)CC1,8%,?,?,22µM*,1%,28µM*
O=S(=O)(Nc1ccc(-c2ccc3nncn3n2)cc1)c1cccc(F)c1,.,16%,45%,-6%,-3%,-5%
C/C(=N\Nc1ccccc1C)c1cccnc1,3%,?,11%,1.4µM*,.,50µM*
CCOc1ccc(OCC(=O)Nc2cc3c(cc2C(=O)O)OCCCO3)cc1,?,2%,36%,14µM*,.,-17%
O=[N+]([O-])c1cc([N+](=O)[O-])c(Oc2cccc(Cl)c2Cl)cc1NN1CCCCC1,1%,?,-18%,?,-6%,?
COc1cccc(-c2nc(CS(=O)(=O)CC(=O)NCc3ccc(C)cc3)c(C)o2)c1,.,-15%,42%,-17%[59 µM],.,-15%
CN(C(=O)COc1ccc(-c2nnco2)cc1)C1CCS(=O)(=O)C1 (stereo not given),.,17%,15%,-2%,1%,-1%
CCSc1nnc([C@H](Cc2ccccc2)NC(=O)OC(C)(C)C)o1,16%,4%,16%,-1%[59 µM],.,-12%
CCOC(=O)C1CCCN(S(=O)(=O)c2ccc3c(c2)N(C)C(=O)CC(=O)N3C)C1 (stereo not given),4%,-11%,36%,24%,.,5%
Cc1ccn2c(-c3n[nH]c(=S)n3C)c(C)nc2c1,?,0%,?,8.9µM*,-16%,8.9µM*
O=C(NCc1ccco1)c1ccc(Cn2c(=O)c3sccc3n(Cc3cccc(F)c3)c2=O)cc1,?,28%,33%,9%,.,-19%
Cn1c(CS/C(N)=N/N=C/c2ccccc2)c(Br)c(=O)n1-c1ccccc1,45µM*,?,-6%,35µM*,8%,50µM*
Cc1ccc(NC(=O)COC(=O)CCc2ccccc2)cc1S(=O)(=O)N1CCOCC1,.,.,33%,.,-2%,-11%
